Results from PubChem BioAssay (Tox21).
Results filed as inconclusive are left out. The source made the active and inactive calls. Unless noted, calls follow the shape of the dose curve; as a rule, active = well fitted curve in the direction sought with a large enough effect in the repeat runs; inconclusive = weak or mixed curves; inactive = no such curve, though single readings can be large; an effect the other way counts as inactive or inconclusive.

Experiments:
[1] = qHTS assay for small molecules that induce genotoxicity in human embryonic kidney cells expressing luciferase-tagged ATAD5 (AID 651632); also: nearly all actives have a fitted effect of over 15% in size; also: potency is read from the fitted curve at half-maximal effect
In short: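 Test compounds were delivered by pin tool onto HEK293T reporter cells (2,000/well) expressing ATAD5 fused to luciferase. After 16 hr at 37C, 5% CO2, Amplite was added for 30 min at room temperature and luminescence was measured.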

[2] = qHTS assay for small molecule agonists of the p53 signaling pathway - cell viability (AID 651633; calls by dose curve; also: nearly all actives have a fitted effect of over 30% in size; also: potency is read from the fitted curve at half-maximal effect)
In short: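 p53RE-bla cells, seeded at 4,000 per well and rested 5 h at 37 C/5% CO2, received compounds in DMSO for 16 h at 37 C. CellTiter-Glo was then added, and luminescence was read after 30 min at room temperature to gauge cytotoxicity.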

[3] = qHTS assay for small molecules that induce genotoxicity in human embryonic kidney cells expressing luciferase-tagged ATAD5 - cell viability (AID 651634; calls by dose curve; also: nearly all actives have a fitted effect of over 25% in size; also: potency is read from the fitted curve at half-maximal effect)
In short: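 Quantitative high-throughput format. HEK293T cells expressing ATAD5 fused to luciferase were plated at 2,000 cells/well and treated 15.5 hr with compound versus DMSO. Viability was determined by fluorescent live-cell protease substrate, 30 min at 37C.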

[4] = qHTS assay to test for compound auto fluorescence at 590 nm (red) in HepG2 cells (AID 720674)
In short: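 Compound auto-fluorescence is scored relative to Rose Bengal sodium, measured at 540/590 nm in live HepG2 cultures after 1 hr compound contact (37 C, 5% CO2).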

[5] = qHTS assay to test for compound auto fluorescence at 535 nm (green) in HepG2 cells (AID 720675)
[6] = qHTS assay to test for compound auto fluorescence at 590 nm (red) in HEK293 cells (AID 720679)
In short: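 Using HEK293 cells at 2,000 per well, the screen added 23 nL of each compound after cell attachment and incubated overnight (37C, 5% CO2). The plate reader then captured red-label fluorescence, Ex/Em 540/590nm.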

[7] = qHTS assay for small molecule disruptors of the mitochondrial membrane potential - cell viability (AID 720634; calls by dose curve; also: nearly all actives have a fitted effect of over 20% in size; also: potency is read from the fitted curve at half-maximal effect)
In short: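 Same-well counter-screen: following the MMP dye addition, CellTiter-Glo was added to 1 hr compound-treated HepG2 cells and luminescence read after 30 min at room temperature.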

[8] = qHTS assay to test for compound auto fluorescence at 460 nm (blue) in HEK293 cells (AID 720678)
In short: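 Measured: blue fluorescence (Ex 405/Em 460 nm) of compound-treated HEK293 cells, incubated overnight at 37C with 5% CO2 and scaled to triamterene equivalents.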

[9] = qHTS assay for small molecule disruptors of the mitochondrial membrane potential (AID 720635); also: potency is read from the fitted curve at half-maximal effect
In short: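 HepG2 cells (2,000/well) attached overnight at 37C, then took compound for 1 hr at 37C, 5% CO2. Mito-MPS dye was added for 30 min; fluorescence was read at 490/535 nm (monomers) and 540/590 nm (aggregates).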
% is scaled to controls: 0 for no effect and ±100 for the full control effect.

CNC(=S)NN
inactive: Potency [1] | Potency [2] | Potency [3] | Potency [4] | Potency [5] | Potency [6]

CCCOc1sc(C(=O)N2CCC(c3cc(CN)ccc3F)CC2)c(C)c1Br
inactive: Potency [1] | Potency [3] | Potency [7] | Potency [4] | Potency [5] | Potency [8] | Potency [6]

O=C1NC2CCCCN2C12CCN(CCCN1c3ccccc3CCc3ccc(Cl)cc31)CC2 (stereo not drawn)
inactive: Potency [1] | Potency [2] | Potency [7] | Potency [9] | Potency [4] | Potency [5] | Potency [6]

Cc1nc(Nc2ncc(C(=O)Nc3c(C)cccc3Cl)s2)cc(N2CCN(CCO)CC2)n1
inactive: Potency [1] | Potency [2] | Potency [4] | Potency [8]

CCN(CC)c1ccc(N)cc1
inactive: Potency [1] | Potency [2] | Potency [5] | Potency [8] | Potency [6]

C=C[C@](C)(O)CC[C@@H]1[C@@]2(C)CCCC(C)(C)[C@@H]2CC[C@@]1(C)O
inactive: Potency [1] | Potency [8] | Potency [6]
active: Potency [2] 61.1 µM

O=C1C=CC(=O)N1c1ccccc1
inactive: Potency [1] | Potency [4] | Potency [5] | Potency [8] | Potency [6]
active: Potency [2] 48.6 µM | Potency [9] 48.6 µM

CCCCCCCC/C=C\CCCCCCCC(=O)NCc1ccc(O)c(OC)c1
inactive: Potency [1] | Potency [3] | Potency [7] | Potency [4] | Potency [5] | Potency [8] | Potency [6]
active: Potency [9] 11.9 µM

C[C@]12CC[C@H]3C(=CCc4cc(O)ccc43)[C@@H]1CCC2=O
inactive: Potency [1] | Potency [2] | Potency [4] | Potency [5] | Potency [8] | Potency [6]

CCCCCCCC/C=C\CCCCCCCC(=O)N(C)CC(=O)O
inactive: Potency [1] | Potency [4] | Potency [8] | Potency [6]
active: Potency [2] 43.3 µM

COc1cc(C(C)C)c2c(c1)S(=O)(=O)N(COc1cc(=O)n3cccc(OCCN4CCCCC4)c3n1)C2=O
inactive: Potency [1] | Potency [3] | Potency [7] | fluorescence, relative to Rose Bengal [4] 0.436% [at 18.6 µM] | fluorescence, % of fluorescein control [5] -0.0646% [at 18.6 µM] | fluorescence, % of triamterene [8] 0.0293% [at 18.6 µM] | fluorescence, % of fluorescent control [6] 0.266% [at 18.6 µM]

CCCCCCCCCCCCN(CCO)CCO
active: Potency [2] 54.3 µM
inactive: Potency [1] | Potency [5] | Potency [8] | Potency [6]

COc1ccc2sc(C(=O)Nc3nnn[nH]3)c(OC(C)C)c2c1
inactive: Potency [1] | Potency [7] | Potency [4] | Potency [5] | Potency [8] | Potency [6]
active: Potency [2] 24.2 µM

CC(C)(C)c1cc(/C=C2\SC(=N)NC2=O)cc(C(C)(C)C)c1O
active: Potency [2] 68.6 µM | Potency [9] 12.2 µM
inactive: Potency [1] | Potency [5] | Potency [6]

c1ccc(Sc2ccccc2)cc1
inactive: Potency [1] | Potency [2] | Potency [3] | Potency [4] | Potency [5] | Potency [6]

O=C1NCCN1CCN1CCC(c2cn(-c3ccc(F)cc3)c3ccc(Cl)cc23)CC1
active: Potency [3] 29.8 µM
inactive: Potency [1] | Potency [7] | Potency [4] | Potency [5] | Potency [8]

C[Si](C)(C)Cl
inactive: Potency [1] | Potency [2] | Potency [3] | Potency [4] | Potency [5] | Potency [8] | Potency [6]

CC(C)(C)C1=CC(=O)C=C(C(C)(C)C)C1=O
inactive: Potency [1] | Potency [4] | Potency [5] | Potency [8] | Potency [6]
active: Potency [3] 30.6 µM | Potency [7] 61.1 µM | Potency [9] 7.7 µM

O[C@@H](c1cc(C(F)(F)F)nc2c(C(F)(F)F)cccc12)[C@H]1CCCCN1
active: Potency [2] 21.1 µM | Potency [3] 23.7 µM
inactive: Potency [1] | Potency [4] | Potency [8] | Potency [6]

CCCCN(CCCC)CCC(O)c1cc2c(Cl)cc(Cl)cc2c2cc(C(F)(F)F)ccc12 (stereo not drawn)
inactive: Potency [1] | Potency [2] | Potency [3] | fluorescence, relative to Rose Bengal [4] 0.511% [at 18.6 µM] | fluorescence, % of triamterene [8] -0.234% [at 18.6 µM] | fluorescence, % of fluorescent control [6] 0.217% [at 18.6 µM]

CC(=O)Nc1ccc(O)cc1
inactive: Potency [1] | Potency [3] | Potency [7] | Potency [9] | Potency [5] | Potency [8]

CC(C)(C)CC(C)(C)c1ccccc1O
active: Potency [2] 43.5 µM | Potency [7] 27.4 µM
inactive: Potency [1] | Potency [4] | Potency [5] | Potency [8]

CC(CN(C)C)CN1c2ccccc2CCc2ccccc21 (stereo not drawn)
inactive: Potency [1] | Potency [2] | Potency [3] | fluorescence, % of fluorescein control [5] -0.198% [at 18.6 µM] | fluorescence, % of triamterene [8] -0.0464% [at 18.6 µM]

COCC(=O)O[C@]1(CCN(C)CCCc2nc3ccccc3[nH]2)CCc2cc(F)ccc2[C@@H]1C(C)C
active: Potency [2] 11.9 µM | Potency [3] 10.6 µM
inactive: Potency [1] | Potency [4] | Potency [5] | Potency [8] | Potency [6]

Clc1ccc(C(Cn2ccnc2)OCc2c(Cl)cccc2Cl)c(Cl)c1 (stereo not drawn)
inactive: Potency [1] | Potency [3] | Potency [7] | fluorescence, relative to Rose Bengal [4] 0.526% [at 18.6 µM] | fluorescence, % of fluorescein control [5] -0.003% [at 18.6 µM] | fluorescence, % of triamterene [8] -0.277% [at 18.6 µM] | fluorescence, % of fluorescent control [6] -0.295% [at 18.6 µM]

CSc1c(Cl)c(Cl)c(Cl)c(Cl)c1Cl
inactive: Potency [1] | Potency [3] | Potency [7] | Potency [4] | Potency [5] | Potency [6]

CC(=O)OC(OC(C)=O)c1ccc([N+](=O)[O-])o1
inactive: Potency [4] | Potency [8] | Potency [6]
active: Potency [3] 62.2 µM | Potency [9] 31.2 µM

N#CSCSc1nc2ccccc2s1
inactive: Potency [3] | Potency [7] | Potency [4] | Potency [5] | Potency [8] | Potency [6]
active: Potency [2] 21.7 µM

CCCCCCOc1cc(C)c(O)c(C)c1C
active: Potency [7] 27.6 µM
inactive: Potency [1] | Potency [5] | Potency [8]

NCCCC(O)(P(=O)(O)O)P(=O)(O)O
inactive: Potency [2] | Potency [3]

Clc1ccccc1CN1CCc2sccc2C1
inactive: Potency [1] | Potency [3] | Potency [4]
active: Potency [9] 26.6 µM

Cc1cc(Nc2ccc(O)cc2)ccc1N
inactive: Potency [2] | Potency [5] | Potency [6]
active: Potency [3] 27.2 µM

c1cc(OCC2CO2)cc(OCC2CO2)c1 (stereo not drawn)
inactive: Potency [1] | Potency [7] | Potency [4] | Potency [5] | Potency [6]

Oc1ccc(-c2ccc(O)cc2)cc1
inactive: Potency [3] | Potency [7] | Potency [4] | Potency [5] | Potency [8]

COC(=O)[C@]1(C)CCC[C@@]2(C)[C@H]1CC=C1C=C(C(C)C)CC[C@@H]12
active: Potency [9] 54.5 µM
inactive: Potency [1] | Potency [8]

CNCC[C@H](Oc1cccc2ccccc12)c1cccs1
inactive: Potency [7] | Potency [4] | Potency [8] | Potency [6]
active: Potency [9] 13.3 µM

NC1(c2ccc(-c3nc4ccn5c(=O)[nH]nc5c4cc3-c3ccccc3)cc2)CCC1
inactive: Potency [1] | Potency [7] | Potency [4] | Potency [5] | Potency [6]

CN(C)c1ccc(N=Nc2ccccc2C(=O)O)cc1
inactive: Potency [7] | Potency [5] | Potency [8] | Potency [6]
active: Potency [3] 54.5 µM

C=CC(=O)OCCC#N
inactive: Potency [1] | Potency [3] | Potency [7] | Potency [4] | Potency [6]

COC(=O)C1=C(C)NC(C)=C(C(=O)OCCCN2CCC(c3ccccc3)(c3ccccc3)CC2)C1c1cccc([N+](=O)[O-])c1 (stereo not drawn)
active: Potency [2] 26.6 µM | Potency [3] 23.7 µM
inactive: Potency [7] | Potency [4] | Potency [5] | Potency [6]

Clc1ccc(C(Cn2ccnc2)OCc2ccsc2Cl)c(Cl)c1 (stereo not drawn)
inactive: Potency [1] | Potency [4] | Potency [5] | Potency [8]

NC(=O)c1nc(-c2cccc(-c3cc(F)ccc3OCC(F)(F)C(F)(F)F)c2)n[nH]1
inactive: Potency [1] | Potency [4] | Potency [5] | Potency [8] | Potency [6]

CCCCCCC(C)OC(=O)COc1nc(F)c(Cl)c(N)c1Cl (stereo not drawn)
active: Potency [9] 61.1 µM
inactive: Potency [1] | Potency [3] | Potency [4] | Potency [5] | Potency [8] | Potency [6]

CN1[C@@H]2CC[C@H]1CC(OC(=O)C(CO)c1ccccc1)C2 (stereo partly drawn)
inactive: Potency [7] | Potency [4] | Potency [6]

O=C(O)CCn1c2c(c3ccccc31)C[C@H](NS(=O)(=O)c1ccc(F)cc1)CC2
inactive: Potency [1] | Potency [3] | Potency [4] | Potency [5] | Potency [8] | Potency [6]

CC=O
inactive: Potency [1] | Potency [4] | Potency [5] | Potency [8] | Potency [6]

SCCCCCCCCS
inactive: Potency [2] | Potency [7] | Potency [4] | Potency [5] | Potency [6]

Cc1c(-c2ccc(O)cc2)n(Cc2ccc(OCCN3CCCCCC3)cc2)c2ccc(O)cc12
inactive: Potency [7] | Potency [4] | Potency [5] | Potency [8] | Potency [6]
active: Potency [9] 10.6 µM

S=C(SSSSSSC(=S)N1CCCCC1)N1CCCCC1
inactive: Potency [2] | Potency [7] | fluorescence, relative to Rose Bengal [4] -0.0183% [at 18.6 µM] | fluorescence, % of triamterene [8] 0.0298% [at 18.6 µM] | fluorescence, % of fluorescent control [6] 0.199% [at 18.6 µM]

CC1=C(/C=C/C(C)=C/C=C/C(C)=C\C=O)C(C)(C)CCC1
active: Potency [9] 57.9 µM
inactive: Potency [7] | Potency [5] | Potency [8] | Potency [6]

O=C(Oc1ccccc1)c1cccc(C(=O)Oc2ccccc2)c1
inactive: Potency [3] | Potency [4] | Potency [5] | Potency [8] | Potency [6]
active: Potency [1] 3.86 µM | Potency [9] 32.3 µM

O=C1c2c(O)ccc(O)c2C(=O)c2c(NCCNCCO)ccc(NCCNCCO)c21
active: Potency [2] 4.52 µM | Potency [3] 9.02 µM
inactive: fluorescence, relative to Rose Bengal [4] 0.231% [at 18.6 µM] | fluorescence, % of fluorescein control [5] -0.149% [at 18.6 µM] | fluorescence, % of triamterene [8] -0.405% [at 18.6 µM]

CCc1ccc(O)c(C(C)(C)C)c1
inactive: Potency [1] | Potency [3] | Potency [5] | Potency [8] | Potency [6]
active: Potency [9] 8.63 µM
